Screen size: about 1,600 compounds; fewer than 10 were called active. Inconclusive results (about 48%) are left out.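 The calls were made as follows: active = Normal-ribosome green reporter loss at least double humanized-ribosome red reporter loss, with overall culture growth inhibition under a set limit; inconclusive = no clear call, values can overlap the other calls; inactive = the rest.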 A selection follows. Measured potencies and affinities stand elsewhere.
Experiment: E. coli growth inhibition, wild-type GFP versus H38 humanized RFP strain – H38 mutant RFP vs wild-type GFP, cherry-pick, dose response (AID 977630)
Details: mixed culture, 24 h; series mostly up to 50 µM; activity change, negative = inhibition: at the top concentration

Activity change, negative = inhibition, inactive:
CCCN1C(=O)C(O)(c2c(C)[nH]c3ccccc23)c2ccccc21 (configuration not stated) -18.9
COc1ccc(CNC(=O)c2sc3nc4c(c(C(F)(F)F)c3c2N)CCC4)cc1OC -11.4
CN(Cc1ccc([N+](=O)[O-])cc1)c1ccccc1 -10.1
Cc1ccc(NCC(=O)c2ccc(C)cc2)cc1 0.121
Cn1c(=O)c2c(-c3ccccc3)n(-c3cc([N+](=O)[O-])ccc3N)cc2n(C)c1=O -18.8
CC1(C(=O)NS(=O)(=O)c2cccc(C#N)c2)CCN1C(=O)C1(c2ccc(Cl)cc2)CCC1 (configuration not stated) -1.38
C[C@@H]1CN([C@@H](C)CO)C(=O)c2cccc(NC(=O)c3nc4ccccc4s3)c2O[C@@H]1CN(C)CC1CC1 -19.9
Cc1nc(-c2ccc([N+](=O)[O-])cc2)c(-c2ccccc2)o1 -20.8
O=C(CN1CCN(S(=O)(=O)c2ccc(Cl)cc2)CC1)Nc1ccc2c(c1)CCC2 -9.95
CC(NC(=O)c1ccncc1)c1ccc(Cl)cc1Cl (configuration not stated) -19.8
O=C(Nc1ccn(Cc2ccc(Cl)cc2)n1)c1ccccc1 -0.788
CCCOC(=O)c1ccc(NC(=O)c2nc3nc(C)cc(C)n3n2)cc1 -9.11
C[C@@H]1CCCCO[C@H](CN(C)C(=O)CCCN(C)C)[C@H](C)CN([C@@H](C)CO)C(=O)c2cc(NC(=O)Nc3cccc4ccccc34)ccc2O1 14.9
CCOc1ccccc1C(=O)NCC(=O)OCCOc1cccc(Cl)c1 -4.31
CCOC(=O)C(C)(C)n1nnc(-c2ccc([N+](=O)[O-])cc2)n1 -7.22
O=c1c2ccccc2nc(SCc2ccccc2)n1CC1CCCO1 (configuration not stated) -7.73
Cc1ccc(N2C(=S)NC3c4cc(Cl)ccc4OC2(C)C3C(=O)N(C)C)cc1 (configuration not stated) -10.2
CC1(c2ccc3ccccc3c2)NC(=O)N(CC(=O)N2CCN(c3ccccc3O)CC2)C1=O (configuration not stated) -0.089
O=C(Nc1ccc(Br)cc1)c1cccnc1N1CCCCC1 -2.35
CCc1ccc2nc(SCC(=O)Nc3ccccc3N3CCOCC3)c(C#N)cc2c1 26.5
CSc1nc2ccc(NS(=O)(=O)c3ccc([N+](=O)[O-])cc3)cc2s1 -13.8
COc1ccc(C2CC(c3cccs3)=Nc3ccccc3S2)cc1 (configuration not stated) -8.48
Cc1ccccc1CSc1nnc(-c2ccccn2)n1C -8.9
CCOC(=O)c1c(C)[nH]c(C)c1S(=O)(=O)NCCN1CCN(c2ccccc2F)CC1 -19
O=C(CSc1nnc(COc2cccc3cccnc23)o1)c1ccc(F)cc1 -5.21
O=C(O)c1nn2c(C(F)(F)F)cc(-c3cccs3)nc2c1Cl -5.18
COc1ccc(CC(=O)Nc2cc(S(=O)(=O)Nc3ccc(OC)cc3)ccc2OC)cc1 -1.66
